# Experimental data taken from PubChem BioAssay (NCATS).
# Values joined by “and” are separate entries in the source; they are usually repeats but may differ in a detail not shown here. Equal entries are not always repeated. Records with an inconclusive call do not appear. A call without a number means that no potency is given here. A structure can be active in one record and inactive in another. Active and inactive are the calls of the source. Calls follow the shape of the dose curve; as a rule, active = well fitted cell-killing curve with a large enough effect; inconclusive = small, poorly fitted or top-dose-only effect; inactive = flat fitted curve, though single readings scatter.
# Assay: Cell Viability - LYMP1-002 - Assay at 40 hr (AID 994); also: nearly all actives have a fitted effect of over 60% in size
# Conditions: LYMP1-002 lymphoblastoid cell viability; series mostly up to 92.2 µM
# Excerpt: NIH Chemical Genomics Center [NCGC]
# NIH Molecular Libraries Screening Centers Network [MLSCN]
# National Institutes of Environmental Health Sciences [NIEHS]
# National Toxicology Program [NTP]
# We have developed a 1536-well cell-based assay for quantitative high throughput screening (qHTS) against a number of cell lines to determine in vitro cytotoxicity of small molecules. This particular assay uses a human lymphoblastoid cell line (LYMP1-002) purchased from Coriell Institute for Medical Research.
# NCGC Assay Protocol Summary:
# The CellTiter-Glo luminescent cell viability assay (Promega) is a homogeneous method to measure the number of viable cells in culture. The end point readout of this assay is based on quantitation of intracellular ATP, an indicator of metabolic activity, using the luciferase reaction. Luciferase catalyzes the oxidation of beetle Luciferin to oxyluciferin and light in the presence of ATP. The luminescent signal is proportional to amount of ATP present.
# Using the CellTiter-Glo luminescent cell viability assay, the amount of cellular ATP was measured in the lymphoblastoid cell line with complete culture medium following compound treatment for 40 hours. The assay was performed in opaque white Kalypsys 1536-well plates. In the screen, tetraoctylammonium bromide was used as positive control. Library compounds were measured for their ability to cause acute toxicity in the cell line, as reflected by a decrease in intracellular ATP levels, in a concentration-dependent manner. […] AC50 values were determined from concentration-response data modeled with the standard Hill equation.
# qHTS protocol for CellTiter Glo lymphoblastoid cellular assay
# [Step] [Parameter] [Value] [Description]
# 1. Reagent; 5 uL; 2500 lymphoblastoid cells/well
# 2. Time; 5 hr; 37 C incubation
# 4. Controls; 23 nL; Tetraoctylammonium bromide 6.4pM to 92 uM
# 5. Time; 40 hr; 37 C incubation
# 6. Reagent; 5 uL; CellTiter Glo reagent
# 7. Time; 30 min; Room Temperature
# 8. Detection; Luminescence; Viewlux plate reader
# Keywords: cell viability, cytotoxicity, lymphoblastoid cell line, luminescence, NTPHTS, NTPHTS_NCGC, NIEHS, DSSTox, MLSMR, MLSCN, NIH Roadmap, qHTS, NCGC
# Potency is read from the fitted curve at half-maximal effect.
row,Structure (SMILES),Potency
1,CCOC(=O)c1ccccc1C(=O)OCC,inactive
2,CC(C)(C)c1cc(O)ccc1O,inactive
3,COc1ccc2c(c1OC)C(=O)OC2C1c2cc3c(cc2CCN1C)OCO3 (stereo unspecified),inactive
4,O=Cc1ccco1,inactive
5,ClC(Cl)(Cl)Cl,inactive
6,O=C(O)C(Cl)(Cl)Cl,inactive
7,C[C@H]1CC[C@@H]2[C@@H](C)[C@H]3[C@H](C[C@H]4[C@@H]5CC=C6CC(O[C@@H]7O[C@H](CO)[C@H](O)[C@H](O[C@@H]8O[C@H](CO)[C@@H](O)[C@H](O)[C@H]8O)[C@H]7O[C@H]7O[C@@H](C)[C@H](O)[C@@H](O)[C@H]7O)CC[C@]6(C)[C@H]5CC[C@]34C)N2C1 (stereo partly specified),39.8 µM (active)
8,COC1=CC(=O)O[C@@H](/C=C/c2ccccc2)C1,inactive
9,[Cl-].[Cl-].[Hg+2],3.16 µM (active)
10,C=CCN=C=S,inactive
11,O=CC=O,inactive
12,ClC=C(Cl)Cl,inactive
13,O=C1C2CC=CCC2C(=O)N1SC(Cl)(Cl)Cl (stereo unspecified),15.8 µM (active)
14,CC(C)Nc1ccc(Nc2ccccc2)cc1,50.1 µM (active)
15,O=[N+]([O-])c1ccccc1,inactive
16,Clc1ccccc1Cl,inactive

row,Structure (SMILES),Potency
1,S=C=S,inactive
2,C[C@]12CCC(=O)C[C@@H]1CC[C@@H]1[C@@H]2CC[C@]2(C)[C@@H](O)CC[C@@H]12,inactive
3,O=C/C=C/c1ccccc1,inactive
4,O=C1C=CC(=O)C=C1,inactive
5,CC(C)CCON=O,inactive
6,[O]=[Cd],inactive
7,C[C@H]1CCC[C@H](O)CCCCCc2cc(O)cc(O)c2C(=O)O1,inactive
8,ClCC1CO1 (stereo unspecified),inactive
9,NNC(N)=O,inactive
10,CCCCCl,inactive
11,Oc1cc(Cl)c(Cl)cc1Cl,inactive
12,CCCCCCCCOC(=O)c1ccccc1C(=O)OCCCCCCCC,inactive
13,[O]=[Cr](=[O])([OH])[O][Cr](=[O])(=[O])[OH],inactive and 39.8 µM (active)
14,O=C1CCO1,inactive
15,O=[N+]([O-])c1ccc(F)c([N+](=O)[O-])c1,inactive
